# Experimental data from the supplement of paper PMC6555819.
# Tested on: VDR:RXRa (NR concentration 270 nM, RXRa partner concentration 90 nM)
# Experiment: PBM binding z-score (relative to random genomic background probes); higher = stronger binding; sequences stand for … in GC…GCGATTGACAGCGTAGAATGAAGG
# Method: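 Protein-binding microarray (Agilent 4x180K custom design, double-stranded 60-nt probes: 5' GC cap, 34-nt variable region, 24-nt constant primer region; full probe sequence given). Purified or IVT nuclear receptor:RXRα heterodimers (3:1 NR:RXRα, mostly 270:90 nM) or homodimers were incubated for 1 h in PBS with 2% milk and no ligand, then detected with Alexa488 antibodies. Fluorescence from o1-orientation probes (~5 replicates averaged) was converted to z-scores against 500 random hg19 background probes. Variable regions are seed direct-repeat (DR0–DR5) sites, all their single-nucleotide variants and half-site ablations.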
row,Sequence,PBM binding z-score
1,CCGACTGGGGCAGAAGGGTTACCATACCATCCGG,0.121
2,TCGTGTAGGTTAGGGGCATTCAGAATGGCGTCGA,0.914
3,CGTCCAAGGTCATAGGAGGTCAGTGTAGACAGAT,6.49
4,CCTCGTAGGACAACAGGAGGTCAGAGCTGCCAGA,1.64
5,GCTAGTTGGTCAGAAAAAGGTCACACACCGGTCG,3.77
6,GCTAGCAGGCCATTTGGGTCAATCAATGACGGGC,0.778
7,GCTGCTAGGTCAAATGATGGTCAGCTAAAGCTCG,1.96
8,ACAGACAGGTGATGAAGGTCACTCAGGCTATCAT,4.67
9,TCTTGTAGATCAGCAGGTTAAGTAAGCTGGCCAA,0.413
10,CCTATTAGTTGACCATAAGGGCAATCGAAGCTCG,0.713
11,CGAACTAGTTCATCCAGGACAGTGAATACATTGA,2.23
12,TCTTGTAGATCAGCCGGTTAAGAAAGCTGGCCAA,-0.00365
13,AGAATGAGCTTATTAAGATCAGGGAATTGCGGTC,-0.43
14,ATATGTAGGTTATCTGGTCATTCAGTTTGCGCAT,2.12
15,TCTCGGAGGACACGAAGGGTCAGAGCTCGACATC,1.91
16,CCTATTAGTTGACCATAAGGGCATCCGAAGCTCG,0.862
17,CCTTACGGGTCAAGGTGATAGCACGGGTGGTACG,2.92
18,CGAACTAGGTCATCCAGGACAGTGCATACATTGA,4.69
19,ATATGTAGGTCACATCCGGGTCATTCAGGCTATG,6.03
20,TCTGCTCGGTCAACGATGGTCAGCTAATCTGCTA,-0.245

row,Sequence,PBM binding z-score
1,ATACCGAGGTGATCGTGAGGTCGTTGATACTAAC,3.69
2,TCTAGCAGGCCAGAGGGTCGCTCAAGAGGTACGG,-0.181
3,AGTCAACGTTCATCTAGGTAACGTAAGATATGCT,-0.0927
4,CCTGCTAGGTCGATGGTCAGCTAAAGCAGCTCGC,-0.292
5,ACTGACAGGTGATGAAGGTAACTCAGGCTATCAT,0.103
6,AGAACGAGGGCAATGCGTTGATAGCACGGGTGGC,1.16
7,TTACCAAGGTGAAAGGGCGTTGATGCACGCCTTG,0.61
8,CATACAGGGTCAGCTAGGCCAAAGTAGGGACGGC,4.73
9,TCTAGCAGACCAGAGGGTCACTCAAGAGGTACGG,1.08
10,GCTTACGGGTCAAAGGTTATACCATGAATAGAAT,5.75
11,TTACCAACGTGAAGGTCGTTGATCCCTCTGTAGA,1.09
12,TAGCCTAGGTCATGGGCCAGTCTACCACGCGAAC,1.82
13,AGAACGAGGGCAATGAGTTGATAGAACGGGTGGC,5.04
14,GGAACGAGGGTAAAGTTGATAGCATCTGTCGACG,0.137
15,CCGACTGGGGCTAGGTTACCATAACGCACAGCCA,-0.65
16,CCGACTGCGGCAAGGTTACCATAACGCACAGCCA,0.302
17,GATACAGGGTCAAGGCCAGTGTACGCGTATTGAT,4.28
18,CCGACTGGTGCAAGGTTACCATAACGCACAGCCA,0.278
19,CCCAGTTGGTCAGGAGGTCACACACCGGATATGA,3.96
20,CAAGACAGGTGAGAAGGTAACTCAGCCTCGATTA,-0.155
